From PubChem BioAssay (NCATS)
Results filed as inconclusive are left out. Calls of active or inactive are those of the source. Unless noted, the rule behind the calls is not given here.

What was measured:
[1] = qHTS profiling of the MIPE4 collection as inhibitors of Plasmodium falciparum (3D7) proliferation (AID 743344);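 note: scaled between DMSO vehicle wells and 0.29 µM artemisinin as full inhibition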; conditions: P. falciparum 3D7 in erythrocytes, SYBR Green DNA fluorescence, 72 h; at 28.5 µM unless noted
Procedure, shortened: (§1)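 Parasite DNA was quantified by SYBR Green I fluorescence (ex 485, em 535 nm) after overnight lysis in saponin/Triton buffer at room temperature. Cultures at 0.3% parasitemia and 2.5% hematocrit were first exposed to compound for 72 h at 37 C; signals were normalised to artemisinin (0.29 uM) and vehicle wells.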

[2] = qHTS profiling of the MIPE4 collection as inhibitors of Plasmodium falciparum (DD2) proliferation (AID 743345); conditions: P. falciparum Dd2 in erythrocytes, SYBR Green DNA, 72 h; at 28.5 µM unless noted
Procedure, shortened: as §1

[3] = qHTS profiling of the MIPE4 collection as inhibitors of Plasmodium falciparum (DD2) proliferation (Rep 2) (AID 743346); conditions: P. falciparum Dd2 in erythrocytes, SYBR Green DNA, 72 h; at 28.5 µM unless noted
Procedure, shortened: as §1

[4] = qHTS profiling of the MIPE4 collection as inhibitors of Plasmodium falciparum (HB3) proliferation (AID 743347);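 note: plate controls were DMSO vehicle wells for no effect and artemisinin wells for full effect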; conditions: P. falciparum HB3 in erythrocytes, SYBR Green DNA, 72 h; at 28.5 µM unless noted
Procedure, shortened: as §1

[5] = High-throughput drug toxicity screening in the BPDCN cell line Gen2.2 (AID 1224824); conditions: Gen2.2 BPDCN cells; at 45.8 µM (top of the series) unless noted;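 note: cells exposed to compounds for 48 h before reading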
Procedure, shortened: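 Gen2.2 cells (500/well) in phenol red-free RPMI with 10% FBS were exposed to compounds for 48 h at 37 °C, 5% CO2. Viability was read by CellTiter-Glo luminescence and normalized to DMSO (100%) and 9.2 uM bortezomib (0%).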

[6] = High-throughput drug toxicity screening in the BPDCN cell line Cal-1 (AID 1224825); conditions: Cal-1 BPDCN cell viability, qHTS; at 45.8 µM (top of the series) unless noted
Procedure, shortened: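 Percent activity derived from CellTiter-Glo luminescence, scaling DMSO to 100% and 9.2 uM final bortezomib to 0%. BPDCN Cal-1 cells (500/well, RPMI plus 10% FBS) incubated with compounds 48 hours at 37C before reading.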

[7] = qHTS assay for measurement of the activity of small molecule inhibitors on Zika virus induced Caspase-3 activity in human iPSC derived neural progenitor cells (hNPCs) (AID 1224857; active = well fitted curve in the direction sought with a large enough effect; an effect the other way counts as inactive or inconclusive; note: nearly all actives have a fitted effect of over 65% in size; note: potency is the fitted concentration of half-maximal effect)
Procedure, shortened: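 Zika virus (2 FFU/cell) infection of human iPSC-derived NPCs, 6 h, following 1 h compound preincubation. Read-out: Caspase-Glo 3/7 luminescence.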

[8] = qHTS profiling for inhibitors of Plasmodium falciparum (3D7) proliferation (AID 743322);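 note: infected erythrocytes exposed to compound for 72 h before lysis; 100% = DMSO vehicle wells and 0% = 0.29 µM artemisinin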; conditions: P. falciparum 3D7 proliferation; at 28.7 µM (top of the series)
Procedure, shortened: as §1

[9] = qHTS profiling for inhibitors of Plasmodium falciparum (DD2) proliferation (AID 743323); conditions: lower = more inhibition; at 28.7 µM (top of the series)
Procedure, shortened: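 1536-well qHTS; infected RBCs 0.3% parasitemia/2.5% Hct final; cpd 72 h 37 C 5% CO2; lysis buffer + SYBR Green I, o/n RT dark; FI 485/535; norm. to 0.29 uM artemisinin and DMSO, plate-stack corrected.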

[10] = qHTS profiling for inhibitors of Plasmodium falciparum (HB3) proliferation (AID 743324; active = well fitted curve in the direction sought with a large enough effect; an effect the other way counts as inactive or inconclusive;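 note: 100% = DMSO vehicle wells and 0% = artemisinin-treated control wells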); conditions: Plasmodium falciparum HB3 blood-stage proliferation; at 28.7 µM (top of the series)
Procedure, shortened: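 SYBR Green fluorescence (485 ex/535 em) of lysed cultures, incubated overnight at room temperature in the dark, quantifies parasite DNA. Infected erythrocytes at 0.3% parasitemia and 2.5% hematocrit were exposed 72 h; values normalized to DMSO and 0.29 uM artemisinin controls.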

Row | SMILES | parasite growth, % of DMSO control [1] | parasite growth remaining, % of DMSO control (lower = more inhibition) [2] | parasite growth, % of control (lower = inhibition) [3] | growth, % of control [4] | cell viability, % of control (lower = more cytotoxic) [5] | viability (% of control) [6] | Potency [7] | remaining parasite growth % (stronger effect = lower value) [8] | activity, percent of control [9] | remaining proliferation (% of control), lower = more inhibition [10]
1 | NC1=N[C@@]2(c3cc(NC(=O)c4ccc(F)cn4)ccc3F)COC[C@@H]2CS1 | 23.2% | 20.8% | 26.1% | 20.1% | 21.6% | 12.9% | inactive | – | – | –
2 | Cc1[nH]c(C=C2C(=O)Nc3ccc(S(=O)(=O)Cc4c(Cl)cccc4Cl)cc32)c(C)c1C(=O)N1CCC[C@H]1CN1CCCC1 | 6.34% | 8.07% | 12% | 5.52% | 6.62% | 2.43% | inactive | – | – | –
3 | Cc1ccc(C(C)(O)c2nc3ccccc3s2)c(C)c1 (centres undefined) | 61.8% | 90.2% | 88.7% | 95.9% | 129% | 6.97% | inactive | – | – | –
4 | COc1ccc(-c2coc3cc(O)ccc3c2=O)cc1 | 65.1% | 8.21% | 96.3% | 92.8% | 191% | 109% | 18.7 µM (active) | – | – | –
5 | O=C(O)c1ccc(-c2c[nH]c3ncc(-c4ccccc4)cc23)cc1C1CCCC1 | 5.48% | 8.18% | 9.67% | 3.77% | 116% | 73.1% | inactive | – | – | –
6 | CC=CC(=O)N(CC)c1ccccc1C | 92.3% | 104% | 142% | 99.4% | 116% | 35% | inactive | – | – | –
7 | O=C(NCc1ccncc1)C12C[C@H]3C[C@@H](C1)CC(c1ccc(Cl)cc1)(C3)C2 | 20% | 93.6% | 26% | 42.3% | 16.2% | 11.3% | inactive | – | – | –
8 | CC1(C)CCC[C@@]2(C)[C@@H]1CC[C@@]1(C)OC(=O)C[C@H]21 | 81.6% | 136% | 56.5% | 64.8% | 95% | 102% | inactive | – | – | –
9 | CC[C@H]1OC(=O)[C@H](C)C(=O)[C@H](C)[C@@H](O[C@H]2O[C@H](C)C[C@H](N(C)C)[C@@H]2O)[C@](C)(OC)C[C@@H](C)C(=O)[C@H](C)[C@H]2N(CCCCn3cnc(-c4cccnc4)c3)C(=O)O[C@]12C | 5.78% | 14.5% | 32.9% | 9.46% | 122% | 93.6% | inactive | – | – | –
10 | COc1ccc2cccc(CCNC(C)=O)c2c1 | 56.4% | 101% | 72.6% | 41% | 206% | 132% | inactive | – | – | –
11 | CCOC(=O)O[C@]1(C(=O)OCCl)CC[C@@H]2[C@H]3CCC4=CC(=O)C=C[C@]4(C)[C@@H]3[C@@H](O)C[C@@]21C | 48.2% | 86.4% | 44.6% | 68.7% | 84.3% | 77.6% | inactive | – | – | –
12 | OC[C@H]1O[C@@H](Oc2cc(O)cc(C=Cc3ccc(O)cc3)c2)[C@H](O)[C@@H](O)[C@H]1O | 82.6% | 120% | 77.5% | 83.3% | 71.3% | 60.5% | inactive | – | – | –
13 | CC#CCn1c(N2CCC[C@@H](N)C2)nc2c1c(=O)n(Cc1nc(C)c3ccccc3n1)c(=O)n2C | 58% | 22.5% | 22.9% | 88.9% | 159% | 101% | inactive | – | – | –
14 | NC(=O)[C@@H](CCC(F)(F)F)N(Cc1ccc(-c2ncon2)cc1F)S(=O)(=O)c1ccc(Cl)cc1 | 50.8% | 88.9% | 54.6% | 73.5% | 127% | 93.2% | inactive | – | – | –
15 | CN(C)Cc1cccc(N=C(c2ccccc2)c2c(O)[nH]c3cc(C(=O)N(C)C)ccc23)c1 | 16.4% | 30.5% | 12.9% | 36.3% | 6.16% | 6.94% | inactive | – | – | –
16 | COCCOC(=O)C1=C(C)NC2=C(C(=O)CC(c3ccccc3OC)C2)C1c1cccc(O)c1 (centres undefined) | 11.6% | 9.83% | 51.8% | 17.6% | 4.78% | 5.74% | inactive | – | – | –
17 | O=C(CCN1CCN(C(=O)OCc2cc(Cl)cc(Cl)c2)CC1)c1ccc2[nH]c(=O)oc2c1 | 101% | 103% | 85% | 105% | 231% | 115% | 20.9 µM (active) | – | – | –
18 | CC1(C)CCC(CN2CCN(c3ccc(C(=O)NS(=O)(=O)c4ccc(NCC5CCOCC5)c([N+](=O)[O-])c4)c(Oc4cnc5[nH]ccc5c4)c3)CC2)=C(c2ccc(Cl)cc2)C1 | 18.2% | 76.7% | 24.1% | 6.5% | 37.9% | 24.1% | inactive | – | – | –
19 | COc1cccc(-c2cc(=O)c3ccccc3o2)c1N | 73.4% | 91.1% | 87.6% | 60% | 45.3% | 9.08% | 18.7 µM (active) | – | – | –
20 | CC(C)(C)NC(=O)Nc1cccc(Nc2ncc(F)c(NC(C)(C)CO)n2)c1 | 5.44% | 7.22% | 7.73% | 3.88% | 235% | 45.1% | inactive | – | – | –
21 | O=C(O)C(O)Cc1ccc(O)c(O)c1 (centres undefined) | 102% | 79.5% | 65.6% | 106% | 94.8% | 105% | inactive | – | – | –
22 | CC(C)n1nc(-c2ccc3oc(N)nc3c2)c2c(N)ncnc21 | 5.01% | 9.14% | 6.88% | 4.46% | 1.63% | 8.31% | inactive | – | – | –
23 | Cc1cnc(C(=O)O)c[n+]1[O-] | 97% | 104% | 108% | 66.8% | 174% | 105% | inactive | – | – | –
24 | Cc1nc(N)sc1-c1ccnc(Nc2ccc(N3CCOCC3)cc2)n1 | – | – | – | – | – | – | – | 2.54% | 7.68% | 10.5%
25 | COc1cc2c(cc1OC)CN(CCc1ccc(NC(=O)c3cc(OC)c(OC)cc3NC(=O)c3cnc4ccccc4c3)cc1)CC2 | 39.1% | 83.6% | 83.4% | 93.6% | 115% | 93.8% | – | – | – | –
26 | CC(=Cc1ccccc1)C=C1SC(=S)N(CC(=O)O)C1=O | 92.1% | 102% | 81.2% | 98.1% | 124% | 125% | – | – | – | –
27 | O=c1c(O)c(-c2ccc(O)cc2)oc2cc(O)cc(O)c12 | 24.5% | 97.3% | 27.5% | 19.7% | 140% | 13.1% | – | – | – | –
28 | C[C@H](NC(=O)c1sccc1OCc1ccc(Cl)cc1)c1ccccc1 | 13.9% | 14.8% | 10.7% | 3.82% | 181% | 45.5% | – | – | – | –
29 | Nc1ncnc2c1ncn2[C@@H]1O[C@@H](CO)[C@H](O)[C@H]1O | 103% | 84.1% | 114% | 111% | 235% | 117% | – | – | – | –
